Data: the supplement of paper PMC8387472

Experiments:
Conditions in all cases: mESC; 2uM; 72 h treatment, harvest day 5
Kenpaullone = compound: O=C1Cc2c([nH]c3ccc(Br)cc23)-c2ccccc2N1 [Kenpaullone]; assay: fraction of microhomology deletions among edited reads; higher = more MH deletions
Genistein = compound: O=c1c(-c2ccc(O)cc2)coc2cc(O)cc(O)c12 [Genistein]; assay: as above
[1] = compound: O=c1cc(N2CCOCC2)oc2c(-c3ccc4c(c3)OCCO4)csc12; assay: as above
Mercaptopurine (6-MP) = compound: S=c1[nH]cnc2nc[nH]c12 [Mercaptopurine (6-MP)]; assay: as above
[2] = compound: S=c1nc[nH]c2nc[nH]c12 [6-Mercaptopurine (6-MP) Monohydrate]; assay: as above
[3] = compound: CC(=O)O/N=C1\C(=O)N(Cc2cc(Cl)ccc2Cl)c2ccc(Cl)cc21; assay: fraction of 1-bp insertions among edited reads; higher = more 1-bp insertion outcomes
[4] = compound: CC(C)(C#N)c1ccc(N2C(=O)OCc3cnc4ccc(-c5cnc6ccccc6c5)cc4c32)cc1; assay: as above
[5] = compound: CCCCOc1c(C(=O)c2c(F)cc(C)cc2F)c[nH]c2nncc1-2; assay: as above
[6] = compound: CCN1CCN(CC(=O)Nc2ccc(-c3cccc4c(=O)cc(N5CCOCC5)oc34)c3sc4ccccc4c23)CC1; assay: as above
[7] = compound: CCc1c2c(nc3ccc(OC(=O)N4CCC(N5CCCCC5)CC4)cc13)-c1cc3c(c(=O)n1C2)COC(=O)[C@]3(O)CC [Irinotecan HCl Trihydrate]; assay: as above
[8] = compound: CCn1c(=O)c(-c2ccc(Cl)cc2Cl)cc2cnc(Nc3ccc(N4CCNCC4)c(F)c3)nc21; assay: as above
[9] = compound: CNc1ccc([N+](=O)[O-])c(Nc2ccc3[nH]ncc3c2)n1; assay: as above
Rifapentine = compound: CO[C@H]1/C=C/O[C@@]2(C)Oc3c(C)c(O)c4c(O)c(c(/C=N/N5CCN(C6CCCC6)CC5)c(O)c4c3C2=O)NC(=O)/C(C)=C\C=C\[C@H](C)[C@H](O)[C@@H](C)[C@@H](O)[C@@H](C)[C@H](OC(C)=O)[C@@H]1C [Rifapentine]; assay: as above
[10] = compound: COc1ccccc1-c1cc(Nc2cccc(CS(N)(=O)=O)c2)ncn1; assay: as above
[11] = compound: C[C@@H]1CN(CC(=O)Nc2ccc3c(c2)Cc2cccc(-c4cc(=O)cc(N5CCOCC5)o4)c2S3)C[C@H](C)O1; assay: as above
[12] = compound: Cc1cc(C)nc(SCC(=O)Nc2ncc(Cc3cccc4ccccc34)s2)n1; assay: as above
[13] = compound: Cc1ccc(C(=O)NCCCCCC(=O)Nc2ccccc2N)cc1; assay: as above
[14] = compound: Cc1cccc(CC(=O)N2CCc3c2ccc(-c2cn(C)c4ncnc(N)c24)c3F)n1; assay: as above
[15] = compound: NC(=O)c1ccc2nc(-c3ccc(Oc4ccc(Cl)cc4)cc3)[nH]c2c1 [Chk 2 inhibitor II (BML-277)]; assay: as above
Tucidinostat (Chidamide) = compound: Nc1cc(F)ccc1NC(=O)c1ccc(CNC(=O)/C=C/c2cccnc2)cc1 [Tucidinostat (Chidamide)]; assay: as above

Target	fraction of microhomology deletions among edited reads (Kenpaullone)	fraction of microhomology deletions among edited reads (Genistein)	fraction of microhomology deletions among edited reads [1]	fraction of microhomology deletions among edited reads (Mercaptopurine (6-MP))	fraction of microhomology deletions among edited reads [2]	fraction of 1-bp insertions among edited reads [3]	fraction of 1-bp insertions among edited reads [4]	fraction of 1-bp insertions among edited reads [5]	fraction of 1-bp insertions among edited reads [6]	fraction of 1-bp insertions among edited reads [7]	fraction of 1-bp insertions among edited reads [8]	fraction of 1-bp insertions among edited reads [9]	fraction of 1-bp insertions among edited reads (Rifapentine)	fraction of 1-bp insertions among edited reads [10]	fraction of 1-bp insertions among edited reads [11]	fraction of 1-bp insertions among edited reads [12]	fraction of 1-bp insertions among edited reads [13]	fraction of 1-bp insertions among edited reads [14]	fraction of 1-bp insertions among edited reads [15]	fraction of 1-bp insertions among edited reads (Tucidinostat (Chidamide))
42.0 (DMSO control at this site: 1-bp insertion 0.145, MH deletion 0.655, edited 0.132) GGGCTAAACCTATGAGCACAGTAGAACTAAGGGTGGGTGGTGTAGCTAAAGAACTTGACCA	0.557	0.662	0.691	0.589	0.567	0.116	0.148	0.144	0.0719	0.125	0.133	0.175	0.139	0.162	0.436	0.149	0.138	0.158	0.15	0.203
25.0 (DMSO control at this site: 1-bp insertion 0.017, MH deletion 0.774, edited 0.143) GGGCCTGAATGGTGTGGACATCTACTCGCTGGTGAGCTGGTGACTGAAAACATTCAGTGGC	0.739	0.773	0.772	0.71	0.694	0.0158	0.0262	0.017	0.0169	0.0204	0.0225	0.0261	0.0237	0.0265	0.0481	0.0281	0.0223	0.0292	0.0214	0.0363
26.0 (DMSO control at this site: 1-bp insertion 0.518, MH deletion 0.262, edited 0.026) AGGGCGCGCCCCACGCACTCTGCGGCAAGTCCCTCTGCGGCAAGTCCTCGGCCCGGAAGAC	0.244	0.296	0.338	0.311	0.297	0.507	0.45	0.513	0.131	0.466	0.484	0.558	0.515	0.49	0.691	0.495	0.494	0.525	0.452	0.5
22.0 (DMSO control at this site: 1-bp insertion 0.573, MH deletion 0.229, edited 0.045) CTGATGGTTGAAGGATTTAGCCGGGGTCCTAGACGCCGGGGTCCTAGACGAAAGGGCCACG	0.116	0.139	0.146	0.107	0.155	0.62	0.564	0.613	0.302	0.604	0.614	0.667	0.644	0.619	0.778	0.573	0.653	0.725	0.508	0.53
45.0 (DMSO control at this site: 1-bp insertion 0.017, MH deletion 0.666, edited 0.101) TTACACAGCATGAACTGCTAGGTGATGATGTCAGATTCGGTTTTACTAACTTCTCCAAAAA	0.561	0.601	0.67	0.614	0.557	0.0284	0.0222	0.0249	0.016	0.0413	0.0237	0.0246	0.0255	0.037	0.0735	0.0352	0.0235	0.0353	0.0266	0.0198
3.0 (DMSO control at this site: 1-bp insertion 0.109, MH deletion 0.149, edited 0.09) TGCTAGCGCCCCCACAAAGCGGACCAGCCAGCACTATAGGGAATAAGGCCAACTTGCACCC	0.194	0.196	0.162	0.168	0.254	0.126	0.122	0.16	0.0557	0.111	0.126	0.124	0.133	0.13	0.244	0.144	0.112	0.15	0.121	0.123
40.0 (DMSO control at this site: 1-bp insertion 0.072, MH deletion 0.192, edited 0.189) GCGAATCAACTGTTCAACAACAGCAGCAGCCACCTGGAGGACTACAGTGGCCTGTCCGTGT	0.124	0.192	0.211	0.145	0.137	0.0727	0.0752	0.072	0.0486	0.0746	0.0675	0.0835	0.0737	0.076	0.124	0.0746	0.0721	0.0741	0.0639	0.0778
0.0 (DMSO control at this site: 1-bp insertion 0.463, MH deletion 0.339, edited 0.14) AGGATTACCGAGACCTACGCGAACCGAAATCGCTGTCCGGTGCGCAAGCAGGGCTGGCGTC	0.22	0.34	0.384	0.288	0.282	0.437	0.497	0.504	0.175	0.456	0.394	0.535	0.468	0.559	0.793	0.523	0.498	0.526	0.495	0.534
8.0 GCATGCGTGTTTTGGGACAATGTAGTATACATTTGGGAGGCTCTCAGCTTTTCCCAATAAA	0.0098	–	–	–	0.00885	0.443	0.455	0.303	–	–	–	–	–	–	–	0.418	–	–	–	0.257
28.0 (DMSO control at this site: 1-bp insertion 0.035, MH deletion 0.77, edited 0.142) TGGTTCTTCCTTTGTAGAGAGTGTTCATCTGGGAATCTGGGACTTGGATGAGACAATCATT	0.736	0.784	0.818	0.718	0.693	0.0335	0.0355	0.0391	0.0168	0.0322	0.029	0.0402	0.0344	0.0432	0.078	0.0369	0.0388	0.0456	0.0349	0.0493
